Our source for the inhibition values is ChEMBL document CHEMBL1961873, “Compounds: GSK PKIS; Assays: Nanosyn kinase panel” (2012).

Structures are written as SMILES.

The target in test [1] is Tyrosine-protein kinase CSK (Homo sapiens) (UniProt P41240). The conditions noted are these: at 1 µM.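 Further: each value is an averaged inhibition reading.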
Test [2] concerns the target T1, Discoidin domain-containing receptor 2 (Homo sapiens) (UniProt Q16832).
T1 sequence (whole entry): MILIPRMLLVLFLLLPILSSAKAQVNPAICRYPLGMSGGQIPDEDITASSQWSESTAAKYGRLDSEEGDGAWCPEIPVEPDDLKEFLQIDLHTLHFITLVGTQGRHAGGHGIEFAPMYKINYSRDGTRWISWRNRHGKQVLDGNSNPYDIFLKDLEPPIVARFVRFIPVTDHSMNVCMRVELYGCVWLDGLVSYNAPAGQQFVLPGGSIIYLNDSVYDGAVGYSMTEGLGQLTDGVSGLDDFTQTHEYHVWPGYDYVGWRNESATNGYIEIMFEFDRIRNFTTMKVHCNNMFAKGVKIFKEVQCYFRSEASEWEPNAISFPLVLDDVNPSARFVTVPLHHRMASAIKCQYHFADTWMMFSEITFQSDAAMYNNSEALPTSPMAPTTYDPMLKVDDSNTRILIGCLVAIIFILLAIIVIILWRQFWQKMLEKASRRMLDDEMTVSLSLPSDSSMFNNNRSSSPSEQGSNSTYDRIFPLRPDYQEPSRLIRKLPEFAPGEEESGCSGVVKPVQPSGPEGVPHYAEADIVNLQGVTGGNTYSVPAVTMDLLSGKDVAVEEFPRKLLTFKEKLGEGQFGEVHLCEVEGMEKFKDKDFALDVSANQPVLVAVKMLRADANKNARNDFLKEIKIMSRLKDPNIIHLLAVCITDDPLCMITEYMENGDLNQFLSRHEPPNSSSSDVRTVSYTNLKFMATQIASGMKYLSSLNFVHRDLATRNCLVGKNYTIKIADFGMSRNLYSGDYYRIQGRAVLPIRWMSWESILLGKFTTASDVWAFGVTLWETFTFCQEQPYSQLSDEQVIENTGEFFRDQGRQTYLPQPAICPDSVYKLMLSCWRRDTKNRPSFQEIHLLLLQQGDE
The conditions noted are these: at 0.1 µM.

Test [3] concerns the target T1, Discoidin domain-containing receptor 2 (Homo sapiens). The conditions noted are these: at 1 µM.
Test [4] addresses Epidermal growth factor receptor (Homo sapiens) (UniProt P00533). Conditions: at 0.1 µM.
Test [5] shares this target. Conditions: at 1 µM.
Test [6] concerns Epidermal growth factor receptor (Homo sapiens), P00533 [L858R]. Conditions: at 0.1 µM.
The test system is the same in test [7]. Conditions: at 1 µM.
Test [8] relates to Epidermal growth factor receptor (Homo sapiens), P00533 [L861Q]. Conditions: at 0.1 µM.
For test [9] the test system is unchanged. Conditions: at 1 µM.
For test [10], the system named is Epidermal growth factor receptor (Homo sapiens), P00533 [T790M]. The conditions noted are these: at 0.1 µM.
The test system is the same in test [11]. Conditions: at 1 µM.
In test [12] the test system is Epidermal growth factor receptor (Homo sapiens), P00533 [L858R,T790M]. Conditions: at 0.1 µM.
Test [13] shares this test system. Conditions: at 1 µM.
Test [14] deals with Ephrin type-A receptor 2 (Homo sapiens) (UniProt P29317). The conditions noted are these: at 0.1 µM.
Test [15] shares this target. The conditions noted are these: at 1 µM.
Test [16] deals with T2, Ephrin type-A receptor 3 (Homo sapiens) (UniProt P29320).
T2 sequence (whole entry): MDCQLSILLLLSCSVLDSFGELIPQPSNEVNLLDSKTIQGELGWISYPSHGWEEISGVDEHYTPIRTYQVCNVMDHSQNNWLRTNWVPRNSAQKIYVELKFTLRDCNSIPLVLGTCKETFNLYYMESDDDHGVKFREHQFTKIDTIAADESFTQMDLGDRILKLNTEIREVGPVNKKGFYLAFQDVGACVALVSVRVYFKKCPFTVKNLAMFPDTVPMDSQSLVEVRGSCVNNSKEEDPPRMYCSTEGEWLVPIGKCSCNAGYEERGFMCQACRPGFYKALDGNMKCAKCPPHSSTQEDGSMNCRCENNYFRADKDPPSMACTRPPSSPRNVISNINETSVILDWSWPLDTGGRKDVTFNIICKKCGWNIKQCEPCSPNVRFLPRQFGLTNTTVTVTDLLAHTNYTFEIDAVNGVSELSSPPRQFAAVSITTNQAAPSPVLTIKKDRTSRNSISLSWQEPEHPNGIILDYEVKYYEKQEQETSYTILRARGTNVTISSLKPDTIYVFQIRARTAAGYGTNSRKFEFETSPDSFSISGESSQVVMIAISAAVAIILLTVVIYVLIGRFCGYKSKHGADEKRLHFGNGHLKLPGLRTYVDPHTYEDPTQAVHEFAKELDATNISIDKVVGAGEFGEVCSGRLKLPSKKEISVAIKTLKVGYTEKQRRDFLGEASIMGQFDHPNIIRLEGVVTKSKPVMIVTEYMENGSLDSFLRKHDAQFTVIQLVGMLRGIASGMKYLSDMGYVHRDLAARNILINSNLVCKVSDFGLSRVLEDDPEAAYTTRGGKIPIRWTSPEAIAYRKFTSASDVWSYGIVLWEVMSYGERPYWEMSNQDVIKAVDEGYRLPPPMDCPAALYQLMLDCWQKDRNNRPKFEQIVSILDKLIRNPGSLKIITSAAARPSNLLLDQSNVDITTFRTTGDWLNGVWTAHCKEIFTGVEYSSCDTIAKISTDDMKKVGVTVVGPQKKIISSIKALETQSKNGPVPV
The conditions noted are these: at 0.1 µM.

In test [17] the target is T2, Ephrin type-A receptor 3 (Homo sapiens). The conditions noted are these: at 1 µM.
The target of test [18] is Ephrin type-A receptor 4 (Homo sapiens) (UniProt P54764). The conditions noted are these: at 0.1 µM.
Test [19] has the same target. The conditions noted are these: at 1 µM.
Test [20] concerns the target T3, Ephrin type-B receptor 2 (Homo sapiens) (UniProt P29323).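 Further: reported as mean inhibition of EPHB2, from the GSK PKIS dataset.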
T3 sequence (whole entry): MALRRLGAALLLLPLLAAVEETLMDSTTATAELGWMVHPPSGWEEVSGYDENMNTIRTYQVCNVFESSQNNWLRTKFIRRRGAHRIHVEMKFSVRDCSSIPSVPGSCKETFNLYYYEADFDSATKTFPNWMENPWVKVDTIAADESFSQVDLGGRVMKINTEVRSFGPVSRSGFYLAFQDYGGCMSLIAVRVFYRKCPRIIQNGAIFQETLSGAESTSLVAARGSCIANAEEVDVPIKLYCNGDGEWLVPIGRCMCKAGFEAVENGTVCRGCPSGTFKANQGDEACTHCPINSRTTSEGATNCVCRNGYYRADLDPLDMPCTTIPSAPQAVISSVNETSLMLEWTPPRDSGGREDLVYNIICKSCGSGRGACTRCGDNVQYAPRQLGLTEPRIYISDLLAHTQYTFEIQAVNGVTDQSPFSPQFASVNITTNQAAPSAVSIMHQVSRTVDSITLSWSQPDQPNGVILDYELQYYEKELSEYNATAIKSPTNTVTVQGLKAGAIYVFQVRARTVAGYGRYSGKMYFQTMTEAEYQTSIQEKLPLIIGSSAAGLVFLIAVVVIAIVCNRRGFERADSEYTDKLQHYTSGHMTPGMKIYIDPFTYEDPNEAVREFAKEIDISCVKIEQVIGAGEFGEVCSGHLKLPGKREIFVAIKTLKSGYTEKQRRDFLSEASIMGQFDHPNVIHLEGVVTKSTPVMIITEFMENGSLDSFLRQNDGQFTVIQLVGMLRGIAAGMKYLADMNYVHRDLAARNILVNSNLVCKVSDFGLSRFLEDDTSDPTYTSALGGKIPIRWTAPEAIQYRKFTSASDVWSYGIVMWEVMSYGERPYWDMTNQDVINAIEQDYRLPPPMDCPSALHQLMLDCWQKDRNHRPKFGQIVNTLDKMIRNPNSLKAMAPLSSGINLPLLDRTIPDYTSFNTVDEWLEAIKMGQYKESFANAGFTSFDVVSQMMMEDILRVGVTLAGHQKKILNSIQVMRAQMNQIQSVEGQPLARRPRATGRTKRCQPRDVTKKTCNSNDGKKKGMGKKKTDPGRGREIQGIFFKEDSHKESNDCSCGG
The conditions noted are these: at 0.1 µM.

As a reminder, the inhibition is the change of the read-out against control, counted positive when it falls.

Epidermal growth factor receptor (Homo sapiens), P00533 [L858R,T790M], sequence (P00533 whole entry T790M/L858R, looked up): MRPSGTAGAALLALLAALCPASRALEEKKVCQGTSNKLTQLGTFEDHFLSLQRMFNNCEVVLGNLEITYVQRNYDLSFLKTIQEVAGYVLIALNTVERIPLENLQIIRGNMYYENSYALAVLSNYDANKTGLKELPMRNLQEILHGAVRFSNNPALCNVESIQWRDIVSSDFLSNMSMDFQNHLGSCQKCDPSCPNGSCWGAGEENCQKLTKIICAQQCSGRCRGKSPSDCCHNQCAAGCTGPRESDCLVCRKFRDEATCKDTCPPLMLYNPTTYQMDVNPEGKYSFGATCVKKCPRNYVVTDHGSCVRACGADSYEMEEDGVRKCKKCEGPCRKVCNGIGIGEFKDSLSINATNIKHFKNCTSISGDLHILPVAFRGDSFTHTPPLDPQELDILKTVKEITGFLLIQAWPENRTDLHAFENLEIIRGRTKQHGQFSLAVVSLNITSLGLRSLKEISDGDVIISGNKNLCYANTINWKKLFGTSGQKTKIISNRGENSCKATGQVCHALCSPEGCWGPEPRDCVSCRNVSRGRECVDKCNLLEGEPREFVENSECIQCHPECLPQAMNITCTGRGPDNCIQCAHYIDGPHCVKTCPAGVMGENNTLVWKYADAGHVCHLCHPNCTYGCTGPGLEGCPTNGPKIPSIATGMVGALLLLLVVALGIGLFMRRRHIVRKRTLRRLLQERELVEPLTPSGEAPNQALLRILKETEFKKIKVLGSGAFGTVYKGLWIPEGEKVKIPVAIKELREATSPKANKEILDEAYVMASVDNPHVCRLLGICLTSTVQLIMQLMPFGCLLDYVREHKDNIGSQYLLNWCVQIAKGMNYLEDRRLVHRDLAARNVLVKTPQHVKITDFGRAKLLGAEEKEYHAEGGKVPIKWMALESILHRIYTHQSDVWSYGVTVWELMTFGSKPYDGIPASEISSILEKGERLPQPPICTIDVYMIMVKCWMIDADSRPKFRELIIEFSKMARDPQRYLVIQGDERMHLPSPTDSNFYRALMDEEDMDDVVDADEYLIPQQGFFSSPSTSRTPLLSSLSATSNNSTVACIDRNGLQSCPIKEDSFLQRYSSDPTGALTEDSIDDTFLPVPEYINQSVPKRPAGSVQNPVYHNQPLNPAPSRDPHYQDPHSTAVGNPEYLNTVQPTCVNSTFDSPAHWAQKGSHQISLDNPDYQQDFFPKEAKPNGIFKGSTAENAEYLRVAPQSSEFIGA
Ephrin type-A receptor 2 (Homo sapiens), sequence (P29317 whole entry): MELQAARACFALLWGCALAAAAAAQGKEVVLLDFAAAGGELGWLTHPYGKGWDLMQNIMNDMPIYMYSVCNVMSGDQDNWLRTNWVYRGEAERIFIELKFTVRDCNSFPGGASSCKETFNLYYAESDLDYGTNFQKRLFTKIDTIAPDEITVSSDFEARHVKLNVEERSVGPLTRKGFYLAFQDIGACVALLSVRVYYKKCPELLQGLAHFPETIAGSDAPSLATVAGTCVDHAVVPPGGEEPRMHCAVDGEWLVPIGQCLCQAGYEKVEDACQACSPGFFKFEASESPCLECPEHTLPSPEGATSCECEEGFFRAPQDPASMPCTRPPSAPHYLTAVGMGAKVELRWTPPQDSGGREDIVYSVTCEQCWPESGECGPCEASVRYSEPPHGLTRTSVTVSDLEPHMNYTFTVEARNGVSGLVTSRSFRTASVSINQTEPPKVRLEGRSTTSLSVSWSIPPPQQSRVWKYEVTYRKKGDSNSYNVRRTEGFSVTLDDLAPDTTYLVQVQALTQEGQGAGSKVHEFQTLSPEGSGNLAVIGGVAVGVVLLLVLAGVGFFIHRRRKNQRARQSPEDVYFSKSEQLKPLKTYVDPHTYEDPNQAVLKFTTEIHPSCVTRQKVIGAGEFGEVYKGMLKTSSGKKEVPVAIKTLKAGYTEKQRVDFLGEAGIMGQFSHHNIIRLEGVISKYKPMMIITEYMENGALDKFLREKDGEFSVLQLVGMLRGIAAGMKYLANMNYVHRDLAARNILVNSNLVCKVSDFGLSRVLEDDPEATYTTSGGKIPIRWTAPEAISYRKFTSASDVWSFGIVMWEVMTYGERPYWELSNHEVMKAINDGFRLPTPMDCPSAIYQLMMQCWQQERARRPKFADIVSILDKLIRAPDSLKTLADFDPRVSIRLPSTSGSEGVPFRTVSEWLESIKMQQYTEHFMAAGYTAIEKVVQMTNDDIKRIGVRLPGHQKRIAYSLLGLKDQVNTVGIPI
Epidermal growth factor receptor (Homo sapiens), P00533 [L861Q], sequence (P00533 whole entry L861Q): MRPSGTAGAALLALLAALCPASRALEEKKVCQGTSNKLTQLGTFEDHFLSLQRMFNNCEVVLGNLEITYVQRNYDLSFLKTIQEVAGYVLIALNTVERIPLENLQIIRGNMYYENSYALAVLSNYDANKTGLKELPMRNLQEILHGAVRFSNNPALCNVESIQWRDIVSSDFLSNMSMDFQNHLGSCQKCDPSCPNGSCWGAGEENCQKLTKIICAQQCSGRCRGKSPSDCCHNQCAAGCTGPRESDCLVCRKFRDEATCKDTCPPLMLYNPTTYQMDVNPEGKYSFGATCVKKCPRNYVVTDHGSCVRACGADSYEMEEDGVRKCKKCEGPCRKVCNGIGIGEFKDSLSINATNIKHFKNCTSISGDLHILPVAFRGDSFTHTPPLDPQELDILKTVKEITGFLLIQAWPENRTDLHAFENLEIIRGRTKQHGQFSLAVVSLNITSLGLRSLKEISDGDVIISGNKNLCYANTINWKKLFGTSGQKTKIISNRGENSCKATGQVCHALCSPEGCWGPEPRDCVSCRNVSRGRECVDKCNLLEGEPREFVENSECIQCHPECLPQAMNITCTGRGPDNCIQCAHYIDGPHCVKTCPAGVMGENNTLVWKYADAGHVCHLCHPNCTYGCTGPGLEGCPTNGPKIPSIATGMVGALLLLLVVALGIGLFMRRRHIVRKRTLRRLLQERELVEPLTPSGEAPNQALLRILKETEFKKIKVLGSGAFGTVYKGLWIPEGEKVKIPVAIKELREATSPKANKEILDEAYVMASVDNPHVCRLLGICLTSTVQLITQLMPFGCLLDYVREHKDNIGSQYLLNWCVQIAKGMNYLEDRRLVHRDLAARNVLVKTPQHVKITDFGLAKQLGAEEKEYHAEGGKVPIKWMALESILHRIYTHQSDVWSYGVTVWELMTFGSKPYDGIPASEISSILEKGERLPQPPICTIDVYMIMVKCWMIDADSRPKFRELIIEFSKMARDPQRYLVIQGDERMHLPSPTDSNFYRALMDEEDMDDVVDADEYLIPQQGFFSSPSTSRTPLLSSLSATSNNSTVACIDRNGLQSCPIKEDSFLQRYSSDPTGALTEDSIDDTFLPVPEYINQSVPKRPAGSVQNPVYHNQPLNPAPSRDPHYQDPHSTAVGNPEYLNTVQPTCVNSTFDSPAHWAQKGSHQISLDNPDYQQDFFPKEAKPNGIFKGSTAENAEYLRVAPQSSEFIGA
Epidermal growth factor receptor (Homo sapiens), sequence (P00533 whole entry): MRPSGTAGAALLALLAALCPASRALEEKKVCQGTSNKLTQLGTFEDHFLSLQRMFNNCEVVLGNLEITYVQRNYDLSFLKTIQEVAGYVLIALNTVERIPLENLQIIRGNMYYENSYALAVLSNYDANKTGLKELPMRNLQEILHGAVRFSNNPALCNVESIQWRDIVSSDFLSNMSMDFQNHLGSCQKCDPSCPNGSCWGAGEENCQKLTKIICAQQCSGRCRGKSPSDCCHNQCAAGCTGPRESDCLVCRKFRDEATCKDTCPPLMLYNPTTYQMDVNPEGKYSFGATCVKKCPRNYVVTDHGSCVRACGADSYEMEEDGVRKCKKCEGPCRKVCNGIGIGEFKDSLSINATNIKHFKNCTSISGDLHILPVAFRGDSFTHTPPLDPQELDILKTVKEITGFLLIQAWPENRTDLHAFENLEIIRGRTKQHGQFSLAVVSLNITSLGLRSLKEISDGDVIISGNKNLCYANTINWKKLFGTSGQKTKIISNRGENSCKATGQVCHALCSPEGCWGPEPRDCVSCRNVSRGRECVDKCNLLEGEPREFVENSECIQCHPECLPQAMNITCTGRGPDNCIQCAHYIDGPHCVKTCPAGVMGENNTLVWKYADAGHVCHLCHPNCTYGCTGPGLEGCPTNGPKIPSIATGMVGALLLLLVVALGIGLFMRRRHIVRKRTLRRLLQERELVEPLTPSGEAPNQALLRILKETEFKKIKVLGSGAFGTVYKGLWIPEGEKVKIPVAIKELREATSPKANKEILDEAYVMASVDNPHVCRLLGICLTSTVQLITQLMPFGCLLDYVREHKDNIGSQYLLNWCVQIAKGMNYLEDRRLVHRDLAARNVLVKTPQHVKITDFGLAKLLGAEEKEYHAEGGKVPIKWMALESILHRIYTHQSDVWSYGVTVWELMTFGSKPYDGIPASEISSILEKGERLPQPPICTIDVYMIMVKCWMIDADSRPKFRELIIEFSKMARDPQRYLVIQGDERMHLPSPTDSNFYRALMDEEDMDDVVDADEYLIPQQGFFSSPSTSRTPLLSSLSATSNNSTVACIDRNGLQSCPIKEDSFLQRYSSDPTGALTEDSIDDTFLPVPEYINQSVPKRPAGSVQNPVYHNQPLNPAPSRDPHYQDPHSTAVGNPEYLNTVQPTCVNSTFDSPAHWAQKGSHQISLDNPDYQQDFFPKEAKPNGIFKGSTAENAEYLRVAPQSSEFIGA
Tyrosine-protein kinase CSK (Homo sapiens), sequence (P41240 2-450 limits assumed): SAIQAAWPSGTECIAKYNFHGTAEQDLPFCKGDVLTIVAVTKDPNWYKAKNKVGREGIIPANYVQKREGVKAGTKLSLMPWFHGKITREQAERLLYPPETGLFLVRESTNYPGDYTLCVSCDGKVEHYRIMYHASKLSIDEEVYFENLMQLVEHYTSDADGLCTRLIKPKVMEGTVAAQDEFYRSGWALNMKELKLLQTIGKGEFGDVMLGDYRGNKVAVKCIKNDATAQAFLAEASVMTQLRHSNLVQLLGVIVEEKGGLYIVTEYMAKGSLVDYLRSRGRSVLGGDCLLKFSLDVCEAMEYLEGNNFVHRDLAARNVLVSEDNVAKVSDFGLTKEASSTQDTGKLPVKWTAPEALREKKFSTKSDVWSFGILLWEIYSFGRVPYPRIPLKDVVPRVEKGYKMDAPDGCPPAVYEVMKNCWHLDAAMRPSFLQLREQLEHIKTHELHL

Regarding `FC(F)(F)c1cccc(Nc2nccc(-c3cnn4nc(-c5ccccc5)ccc34)n2)c1`, the inhibition is 1.44% in [1]; 0.05% in [2]; 2.08% in [3]; -0.78% in test [4]; 0.92% in test [5]; -0.7% in test [6]. Also, the inhibition is -0.57% in test [7]; 1.2% in test [8]; 0.07% in [9]; 1.28% in [10]; -0.22% in test [11]; 0.52% in test [12]. Besides, the inhibition is -0.49% in test [13]; 2% in [14]; 0.59% in [15]; 2.67% in test [16]; 3.91% in test [17]; 5.08% in [18]. The inhibition in test [19] was -4.97%; in test [20] it was 4.58%.
On to `COc1cc(N2CCN(C(C)C)CC2)ccc1Nc1nc(Nc2ccc(F)cc2C(=O)NC[C@@H](O)CO)c2cc[nH]c2n1`, for which the inhibition in test [1] is 6.92%; in test [2], 0.31%; in [3], 1.21%; in test [4] it was -0.53%; in [5], 0.84%; in test [6], 0.89%. In addition, the inhibition came out at 11.2% in [7]; 5.68% in [8]; 8.58% in [9]; 4.54% in test [10]; 25.8% in test [11]; 11.9% in test [12]. Besides, the inhibition is 60.2% in test [13]; -2.5% in test [14]; -3.57% in test [15]; 0.19% in [16]; -0.58% in test [17]; 9.3% in [18]. In addition, the figures for the inhibition in test [19] and in test [20] were 12.5% and 3.1%, respectively.
For the molecule `COc1cc(Nc2ncc3c(C)nc(-c4cccc(C(F)(F)F)c4)n3n2)cc(OC)c1OC`, the inhibition in test [1] is 12.9%; in test [2], 0.31%; in test [3], 0.73%; in test [4], -0.06%; in [5], 0.98%; in test [6] it was 4.13%. The inhibition is 4.89% in test [7]; 2.74% in test [8]; 8.43% in test [9]; 1.49% in test [10]; 5.56% in [11]; -1.07% in test [12]. Further, the inhibition is 5.23% in test [13]; 4.32% in [14]; 17.5% in test [15]; 6.02% in test [16]; 10.7% in [17]; 22.4% in test [18]. For the same molecule, the values for the inhibition in test [19] and in test [20] were 56.1% and 17.1%, respectively.
Consider `O=C(Nc1n[nH]c2nc(-c3ccc(O)cc3)c(Br)cc12)C1CC1`, for which the inhibition in [1] was determined as 10.9%; in [2], 2.17%; in [3] it was 4.12%; in test [4], 5.76%; in [5], 6.97%; in test [6] it was 5.48%. The inhibition in test [7] came out at 9.71%; in test [8] it was 6.22%; in [9], 7.61%; in test [10], 4.95%; in test [11], 5.37%; in [12], 6.72%. For the same molecule, the inhibition is 8.16% in test [13]; 4.79% in test [14]; 24.2% in [15]; 8.45% in [16]; 14% in test [17]; 15.2% in test [18]. The inhibition in [19] was 39.2%; in test [20], 11.9%.
Turning to `NS(=O)(=O)c1ccc(N/N=C2\C(=O)Nc3ccc(-c4cnco4)cc32)cc1`, the inhibition is 4.17% in test [1]; 1.59% in test [2]; 2.15% in [3]; 9.52% in test [4]; 12.9% in [5]; 2.54% in [6]. Further, the inhibition in test [7] is 6.44%; in test [8], 2.45%; in [9], 4.95%; in [10], 0.19%; in test [11] it was 1.56%; in [12], -2.11%. Moreover, the inhibition in test [13] is 5.42%; in [14] it was -5.84%; in test [15], -4.92%; in test [16], -2.34%; in [17] it was 0.23%; in [18] it was 5.13%. For the same molecule, the inhibition in test [19] worked out at 10.8%; in test [20], 6.73%.
As to `C#Cc1cccc(Nc2ncnc3ccc(OCCCCNCCS(C)(=O)=O)cc23)c1`, the inhibition in test [1] was 8.24%; in [2] it was 4.72%; in test [3] it was 9.88%; in [4], 75.9%; in [5], 85.4%; in [6], 96.8%. The inhibition was found to be 97.7% in test [7]; 91.7% in test [8]; 97.6% in test [9]; 3.8% in test [10]; 14.6% in [11]; 3.12% in test [12]. Besides, the inhibition was 22.8% in [13]; -2.77% in [14]; -2.32% in [15]; 1.3% in [16]; 5.15% in [17]; 12.3% in [18]. Moreover, the inhibition stood at 15.3% in test [19] and 10.3% in test [20].
